According to PubChem BioAssay (EPA / NIEHS):
Records with an inconclusive call do not appear. The source made the active and inactive calls. How the source made its calls, unless noted: active means hit-call score of the fitted dose curve at least 0.9, where 1 is the maximum; inconclusive means response in the unintended direction; inactive means score below 0.9.

Experiments:
[1] = read-out: organic anion transporter (SLCO1B1), SLCO1B1 (gene 10599); assay: CLD_SLCO1B1_6hr: CellzDirect (CLD) Gene Expression Assay for organic anion transporter (SLCO1B1) at 6 hours (AID 2283668);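 further: active means mRNA induction above DMSO baseline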
Procedure, shortened: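 SLCO1B1 mRNA induction measured 6 h after dosing by quantitative nuclease protection with chemiluminescent read-out, in human primary hepatocyte cultures given chemicals at several concentrations (vehicle 0.2% DMSO). Increase over DMSO baseline fitted; morphology-based cytotoxicity annotated yes/no.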

[2] = read-out: sulfotransferase (SULT2A), SULT2A1 (gene 6822); assay: CLD_SULT2A_6hr: CellzDirect (CLD) Gene Expression Assay for sulfotransferase (SULT2A) at 6 hours (AID 2283669);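 further: hits raise transcript level above the DMSO vehicle baseline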
Procedure, shortened: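 Measured 6 h after dosing, SULT2A1 mRNA in human hepatocyte lysates was quantified by S1 nuclease protection with chemiluminescent detection. Increases fitted against 0.2% DMSO vehicle baseline; phase-contrast cytotoxicity recorded yes/no.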

[3] = read-out: glucuronosyltransferase (UGT1A1), UGT1A1 (gene 54658); assay: CLD_UGT1A1_6hr: CellzDirect (CLD) Gene Expression Assay for glucuronosyltransferase (UGT1A1) at 6 hours (AID 2283672)
Procedure, shortened: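 UGT1A1 mRNA induction, read by quantitative nuclease protection assay, 6 h after dosing primary human hepatocytes (two donors, 0.2% DMSO vehicle). Gain of signal fitted relative to vehicle.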

[4] = read-out: xenobiotic metabolism (CYP1A1), CYP1A1 (gene 1543); assay: CLD_CYP1A1_24hr: CellzDirect (CLD) Gene Expression Assay for xenobiotic metabolism (CYP1A1) at 24 hours (AID 2283673);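 further: CYP1A1 mRNA level by quantitative nuclease protection with chemiluminescence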
Procedure, shortened: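 Transcript levels were read at 24 h by qNPA chemiluminescence in human liver primary cells. Cells got daily fresh dosing at multiple concentrations (vehicle 0.2% DMSO). Induction fitted upward against DMSO; phase-contrast cytotoxicity annotated.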

[5] = read-out: ABC Transporter (ABCB11), ABCB11 (gene 8647); assay: CLD_ABCB11_24hr: CellzDirect (CLD) Gene Expression Assay for ABC Transporter (ABCB11) at 24 hours (AID 2283674; active means hit-call score of the fitted dose curve at least 0.9, where 1 is the maximum; inactive means score below 0.9)
Procedure, shortened: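 ABCB11 transcript was quantified by qNPA chemiluminescence in cultured human liver hepatocytes 24 hours after dosing. Fresh dosing solutions were applied on consecutive days, against a 0.2% DMSO vehicle. Cytotoxicity was noted by phase-contrast morphology.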

[6] = CLD_ACTIN_6hr: CellzDirect (CLD) Gene Expression Assay for Baseline Control (Actin) at 6 hours (AID 2283676);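 further: active means increased actin mRNA relative to DMSO vehicle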
Procedure, shortened: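 Baseline actin transcript level measured by qNPA (S1 nuclease protection, chemiluminescence) in human hepatocyte cultures 6 h after chemical exposure; 0.2% DMSO vehicle as reference, cytotoxicity noted from morphology.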

[7] = read-out: Cytochrome P450 2B6 (Homo sapiens) (UniProt P20813); assay: CLD_CYP2B6_6hr: CellzDirect (CLD) Gene Expression Assay for xenobiotic metabolism (CYP2B6) at 6 hours (AID 2283677);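 further: actives raise CYP2B6 transcript above DMSO baseline so AC50 marks an inducer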
Procedure, shortened: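 CYP2B6 transcript levels, read by chemiluminescent qNPA, were fitted for increase versus DMSO baseline; cultured human liver hepatocytes from two donor preparations were harvested 6 h after exposure to test chemicals at multiple concentrations.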

[8] = read-out: Cytochrome P450 3A4 (Homo sapiens) (UniProt P08684); assay: CLD_CYP3A4_6hr: CellzDirect (CLD) Gene Expression Assay for xenobiotic metabolism (CYP3A4) at 6 hours (AID 2283680)
Procedure, shortened: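 CYP3A4 mRNA induction, 6 h after dosing of cultured primary human hepatocytes from two donors, read by quantitative nuclease protection (qNPA, chemiluminescence). Vehicle 0.2% DMSO as baseline; morphology-based cytotoxicity annotated yes/no.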

[9] = read-out: xenobiotic metabolism (CYP1A2), CYP1A2 (gene 1544); assay: CLD_CYP1A2_24hr: CellzDirect (CLD) Gene Expression Assay for xenobiotic metabolism (CYP1A2) at 24 hours (AID 2283683)
Procedure, shortened: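 CYP1A2 mRNA induction measured by quantitative nuclease protection (chemiluminescent) in human primary hepatocytes 24 h after multi-concentration chemical dosing with daily fresh solutions. DMSO (0.2%) baseline; positive-direction fitting; morphology-based cytotoxicity noted.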

[10] = read-out: Cytochrome P450 2B6 (Homo sapiens) (UniProt P20813); assay: CLD_CYP2B6_24hr: CellzDirect (CLD) Gene Expression Assay for xenobiotic metabolism (CYP2B6) at 24 hours (AID 2283686)
Procedure, shortened: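 qNPA chemiluminescent measurement of mRNA at 24 hours in human primary hepatocyte cultures from two donor preparations, with daily fresh dosing and 0.2% DMSO vehicle as baseline. Morphology-based cytotoxicity flagged yes/no.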

[11] = read-out: Cytochrome P450 2C9 (Homo sapiens) (UniProt P11712); assay: CLD_CYP2C9_24hr: CellzDirect (CLD) Gene Expression Assay for xenobiotic metabolism (CYP2C9) at 24 hours (AID 2283688)
Procedure, shortened: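 Induction of CYP2C9 mRNA was quantified by quantitative nuclease protection assay (chemiluminescence), gain of signal versus 0.2% DMSO vehicle, 24 h after dosing. Human primary hepatocytes (two donors) received fresh chemical daily at multiple concentrations; morphology-based cytotoxicity flagged yes/no.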

[12] = read-out: HMG-CoA synthase (HMGCS2), HMGCS2 (gene 3158); assay: CLD_HMGCS2_6hr: CellzDirect (CLD) Gene Expression Assay for HMG-CoA synthase (HMGCS2) at 6 hours (AID 2283682);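 further: actives raise HMGCS2 transcript above the 0.2% DMSO vehicle baseline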
Procedure, shortened: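 HMGCS2 transcript induction read by quantitative nuclease protection with chemiluminescence, 6 h after dosing of primary human hepatocytes. Baseline was 0.2% DMSO vehicle; phase-contrast morphology gave a yes/no cytotoxicity annotation.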

[13] = read-out: Broad substrate specificity ATP-binding cassette transporter ABCG2 (Homo sapiens) (UniProt Q9UNQ0); assay: CLD_ABCG2_24hr: CellzDirect (CLD) Gene Expression Assay for ABC Transporter (ABCG2) at 24 hours (AID 2283685)
Procedure, shortened: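 ABCG2 mRNA induction, read as gain of chemiluminescent signal over 0.2% DMSO, was measured by quantitative nuclease protection at 24 h. Cultured human liver hepatocytes were given fresh dosing solutions of test chemicals at several concentrations each day.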

[14] = read-out: Cytochrome P450 (CYP24A1_1), CYP24A1 (gene 1591); assay: LTEA_HepaRG_CYP24A1_1: Life Technologies and Expression Analysis (LTEA) Assay for Cytochrome P450 (CYP24A1_1) using HepaRG (AID 2283671; active means hit-call score of the fitted dose curve at least 0.9, where 1 is the maximum; inactive means score below 0.9); details: mRNA level, 48 h; actives raise or lower the signal
Procedure, shortened: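 Cultures of human HepaRG were treated in duplicate for 48 h (0.5% DMSO vehicle, highest dose 100 uM). CYP24A1 mRNA by qRT-PCR, normalized to ACTB, GAPDH, POLR2A.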

[15] = read-out: Cytochrome P450 2C19 (Homo sapiens) (UniProt P33261); assay: CLD_CYP2C19_6hr: CellzDirect (CLD) Gene Expression Assay for xenobiotic metabolism (CYP2C19) at 6 hours (AID 2283678)
Procedure, shortened: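 CYP2C19 transcript induction was quantified by quantitative nuclease protection assay with chemiluminescent read-out, 6 h after dosing. Cells were primary human hepatocytes from two donor preparations, given fresh dosing solutions daily in 0.2% DMSO vehicle. Activity was relative to DMSO.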

[16] = read-out: ABC Transporter (ABCB1), ABCB1 (gene 5243); assay: CLD_ABCB1_24hr: CellzDirect (CLD) Gene Expression Assay for ABC Transporter (ABCB1) at 24 hours (AID 2283684);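 on AC50: potency for increase in ABCB1 mRNA relative to DMSO vehicle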
Procedure, shortened: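 ABCB1 mRNA induction versus 0.2% DMSO vehicle was read by qNPA chemiluminescence at 24 h. Cultured human hepatocytes from two donor preparations received daily fresh dosing, and phase-contrast cytotoxicity calls were annotated alongside the data.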

[17] = CLD_ACTIN_24hr: CellzDirect (CLD) Gene Expression Assay for Baseline Control (Actin) at 24 hours (AID 2283670)
Procedure, shortened: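 This 24 h qNPA (S1 nuclease protection, chemiluminescence) actin transcript readout in cultured human liver primary cells serves as baseline control. Signal is fitted upward relative to 0.2% DMSO; chemicals tested at multiple concentrations across two donor preparations.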

[18] = CCTE_Padilla_ZF_144hpf_TERATOSCORE: (Legacy) CCTE's 144 Hour Post-fertilization zebrafish Assay Teratoscore, Padilla Lab (AID 2283679; active means hit-call score of the fitted dose curve at least 0.9, where 1 is the maximum; inactive means score below 0.9)
Procedure, shortened: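 Larvae scored by eye at 144 hpf for death, hatching and malformations after a day in clean Hanks'. Before that, daily-renewed exposure at 80 uM (0.4% DMSO, 26C) from roughly 6-8 hpf through 5 dpf, 4 embryos per chemical.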

Cytochrome P450 3A4 (Homo sapiens), sequence (P08684 whole entry, looked up): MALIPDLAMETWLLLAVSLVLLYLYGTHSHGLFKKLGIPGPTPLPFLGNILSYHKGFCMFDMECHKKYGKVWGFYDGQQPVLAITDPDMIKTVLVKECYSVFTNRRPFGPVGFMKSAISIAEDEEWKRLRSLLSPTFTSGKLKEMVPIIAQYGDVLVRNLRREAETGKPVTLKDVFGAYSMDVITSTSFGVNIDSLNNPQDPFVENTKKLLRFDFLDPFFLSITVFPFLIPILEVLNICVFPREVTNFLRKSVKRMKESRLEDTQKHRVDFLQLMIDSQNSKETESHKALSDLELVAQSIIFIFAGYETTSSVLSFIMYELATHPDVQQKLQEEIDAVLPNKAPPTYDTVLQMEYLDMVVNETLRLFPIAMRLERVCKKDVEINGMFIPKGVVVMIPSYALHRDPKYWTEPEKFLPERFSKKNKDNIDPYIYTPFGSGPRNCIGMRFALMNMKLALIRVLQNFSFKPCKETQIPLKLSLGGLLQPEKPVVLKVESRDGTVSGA
Broad substrate specificity ATP-binding cassette transporter ABCG2 (Homo sapiens), sequence (Q9UNQ0 whole entry, looked up): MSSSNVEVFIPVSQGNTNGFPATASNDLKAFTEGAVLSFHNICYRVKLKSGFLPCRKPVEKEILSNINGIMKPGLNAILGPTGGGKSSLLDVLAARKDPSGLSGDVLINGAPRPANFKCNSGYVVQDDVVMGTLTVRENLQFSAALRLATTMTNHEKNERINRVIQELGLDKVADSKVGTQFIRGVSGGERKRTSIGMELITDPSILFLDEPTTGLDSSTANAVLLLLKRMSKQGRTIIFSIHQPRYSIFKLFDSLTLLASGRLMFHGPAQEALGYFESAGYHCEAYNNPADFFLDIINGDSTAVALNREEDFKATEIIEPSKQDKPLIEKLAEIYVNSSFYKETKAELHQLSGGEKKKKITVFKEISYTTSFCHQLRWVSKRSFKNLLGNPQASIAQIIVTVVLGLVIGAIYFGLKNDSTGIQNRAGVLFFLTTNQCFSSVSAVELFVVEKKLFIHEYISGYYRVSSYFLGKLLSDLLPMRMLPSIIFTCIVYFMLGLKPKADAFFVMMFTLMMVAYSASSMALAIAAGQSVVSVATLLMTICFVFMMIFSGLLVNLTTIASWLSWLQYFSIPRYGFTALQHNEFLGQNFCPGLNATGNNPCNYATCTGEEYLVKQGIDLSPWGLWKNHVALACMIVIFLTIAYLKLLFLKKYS
Cytochrome P450 2C19 (Homo sapiens), sequence (P33261 whole entry, looked up): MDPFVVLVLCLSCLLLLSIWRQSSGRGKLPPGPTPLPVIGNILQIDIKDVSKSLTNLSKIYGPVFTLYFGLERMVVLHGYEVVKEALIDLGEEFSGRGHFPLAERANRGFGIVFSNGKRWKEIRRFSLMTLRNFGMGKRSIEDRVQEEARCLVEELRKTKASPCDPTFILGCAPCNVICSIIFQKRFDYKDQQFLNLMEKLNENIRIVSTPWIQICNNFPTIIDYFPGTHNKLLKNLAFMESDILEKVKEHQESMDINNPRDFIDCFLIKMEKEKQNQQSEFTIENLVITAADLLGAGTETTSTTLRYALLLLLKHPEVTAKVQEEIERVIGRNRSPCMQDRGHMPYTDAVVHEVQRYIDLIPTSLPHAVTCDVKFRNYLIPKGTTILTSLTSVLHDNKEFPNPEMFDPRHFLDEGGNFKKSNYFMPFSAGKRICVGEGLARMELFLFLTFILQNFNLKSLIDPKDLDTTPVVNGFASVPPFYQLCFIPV

For `CCCCOCN(C(=O)CCl)c1c(CC)cccc1CC`, which outcome [1] is on record?
The outcome was “inactive”.

What about the AC50 [2] of the same compound?
Its AC50 is 4.32 µM (active).

And the outcome [3]?
Its outcome is “inactive”.

And the AC50 [4]?
Its AC50 is 6.4 µM (active).

And the outcome [5]?
Its outcome is “inactive”.

And the outcome [6]?
The outcome was “inactive”.

And the AC50 [7]?
The AC50 was 2.29 µM (active).

What about the outcome [8] of the same compound?
Its outcome is “inactive”.

What about the outcome [9] of the same compound?
The outcome was “inactive”.

And the AC50 [10]?
Its AC50 is 1.11 µM (active).

And the outcome [11]?
The outcome was “inactive”.

For `CC1(C)C(C=C(Cl)Cl)C1C(=O)OC(C#N)c1cccc(Oc2ccccc2)c1` (stereo unspecified), which outcome [1] is on record?
The outcome was “inactive”.

And the outcome [2]?
Its outcome is “inactive”.

And the outcome [3]?
The outcome was “inactive”.

And the AC50 [4]?
The AC50 was 8.15 µM (active).

What about the outcome [6] of the same compound?
The outcome was “inactive”.

What about the AC50 [7] of the same compound?
Its AC50 is 1.54 µM (active).

And the outcome [12]?
The outcome was “inactive”.

What about the AC50 [9] of the same compound?
The AC50 was 11 µM (active).

What about the outcome [13] of the same compound?
Its outcome is “inactive”.

What about the AC50 [10] of the same compound?
The AC50 was 4.4 µM (active).

For `CCCCC(C#N)(Cn1cncn1)c1ccc(Cl)cc1` (stereo unspecified), which outcome [1] is on record?
The outcome was “inactive”.

And the outcome [2]?
The outcome was “inactive”.

And the outcome [14]?
Its outcome is “inactive”.

What about the outcome [3] of the same compound?
The outcome was “inactive”.

What about the AC50 [4] of the same compound?
The AC50 was 35.3 µM (active).

What about the outcome [6] of the same compound?
The outcome was “inactive”.

What about the AC50 [7] of the same compound?
Its AC50 is 2.77 µM (active).

What about the outcome [15] of the same compound?
The outcome was “inactive”.

What about the AC50 [8] of the same compound?
The AC50 was 2.99 µM (active).

What about the AC50 [9] of the same compound?
The AC50 was 20 µM (active).

And the outcome [16]?
Its outcome is “inactive”.

What about the outcome [13] of the same compound?
Its outcome is “inactive”.

And the AC50 [10]?
Its AC50 is 9.62 µM (active).

What does the source list for `CC1(C)CON(Cc2ccccc2Cl)C1=O`?
outcome [2]: inactive; outcome [17]: inactive; outcome [3]: inactive; outcome [4]: inactive; outcome [6]: inactive; outcome [15]: inactive; AC50 [8]: 1.89 µM (active); outcome [12]: inactive; outcome [9]: inactive; outcome [13]: inactive; AC50 [10]: 20 µM (active)

For `Cc1ccc(N=CN(C)C=Nc2ccc(C)cc2C)c(C)c1`, which outcome [1] is on record?
The outcome was “inactive”.

What about the outcome [2] of the same compound?
Its outcome is “inactive”.

And the AC50 [4]?
The AC50 was 1.9 µM (active).

What about the outcome [6] of the same compound?
The outcome was “inactive”.

And the outcome [15]?
The outcome was “inactive”.

And the outcome [12]?
The outcome was “inactive”.

What about the outcome [9] of the same compound?
Its outcome is “inactive”.

What about the AC50 [16] of the same compound?
The AC50 was 28.2 µM (active).

And the outcome [13]?
The outcome was “inactive”.

And the outcome [10]?
The outcome was “inactive”.

For `CC(C)C1(C)N=C(c2ncccc2C(=O)O)NC1=O` (stereo unspecified), which outcome [1] is on record?
The outcome was “inactive”.

And the outcome [17]?
Its outcome is “inactive”.

And the outcome [3]?
Its outcome is “inactive”.

And the outcome [5]?
Its outcome is “inactive”.

What about the outcome [15] of the same compound?
Its outcome is “inactive”.

And the outcome [13]?
Its outcome is “inactive”.

And the AC50 [10]?
Its AC50 is 0.000671 µM (active).

Which results are given for `COCC(=O)N(c1c(C)cccc1C)C(C)C(=O)OC` (stereo unspecified)?
outcome [1]: inactive; outcome [2]: inactive; outcome [3]: inactive; outcome [4]: inactive; outcome [5]: inactive; AC50 [7]: 2.5 µM (active); outcome [15]: inactive; outcome [12]: inactive; outcome [16]: inactive; outcome [13]: inactive; AC50 [10]: 4.09 µM (active)

With `N#Cc1c(Cl)cccc1Cl` as the compound, how does the outcome [1] read?
Its outcome is “inactive”.

What about the outcome [2] of the same compound?
The outcome was “inactive”.

What about the outcome [3] of the same compound?
Its outcome is “inactive”.

And the outcome [6]?
Its outcome is “inactive”.

What about the outcome [15] of the same compound?
The outcome was “inactive”.

What about the outcome [8] of the same compound?
The outcome was “inactive”.

What about the outcome [13] of the same compound?
Its outcome is “inactive”.

What about the AC50 [10] of the same compound?
Its AC50 is 4.46 µM (active).

What about the outcome [11] of the same compound?
The outcome was “inactive”.

Which outcome [1] does the source give for `CCCC(=NOCC)C1=C(O)CC(CC(C)SCC)CC1=O` (stereo unspecified) here?
Its outcome is “inactive”.

What about the outcome [2] of the same compound?
Its outcome is “inactive”.

What about the outcome [3] of the same compound?
The outcome was “inactive”.

And the outcome [4]?
The outcome was “inactive”.

And the outcome [6]?
Its outcome is “inactive”.

And the outcome [18]?
Its outcome is “inactive”.

And the AC50 [8]?
Its AC50 is 20 µM (active).

What about the outcome [13] of the same compound?
The outcome was “inactive”.

And the AC50 [10]?
The AC50 was 28.9 µM (active).
